# POLI inh: qHTS for Inhibitors of Polymerase Iota. Pol iota fluorescent replication assay, 10 min. actives 1% (n = 390,000). DNA polymerase iota (Homo sapiens), Q9UNA4. Potency, µM (doses to about 115 µM), hits mostly inhibitors
#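 Pol iota at 10 nM preincubated 15 min with compounds at room temperature; reaction started with fluorescent substrate, 50 nM final. Fluorescence read kinetically at 0 and 10 min; buffer-only wells as negative control.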
# FEN1 inhibitor: qHTS Assay for the Inhibitors of Human Flap endonuclease 1 (FEN1) | P39748 | Recombinant FEN1 flap cleavage, fluorescence, 15 min | Potency, µM (top dose mostly 114 µM), most hits filed as inhibitors | actives 0.35% (n = 390,000); note: nearly all actives have a fitted effect of over 65% in size
#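 Reaction started by adding substrate (50 nM final) to 10 nM enzyme after 15 min room-temperature compound preincubation. Reads at 0 and 15 min, with data normalized and fitted to a four-parameter Hill equation.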
# POLH inh: qHTS for Inhibitors of Polymerase Eta | Potency, µM (doses to about 114 µM), usual class: inhibitors | DNA polymerase eta (Homo sapiens), Q9Y253 | actives 1.2% (n = 390,000) | recombinant Pol eta, fluorescent DNA replication assay
#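 Pol eta at 10 nM preincubated with compounds 15 min at room temperature; reaction started with fluorescent substrate (50 nM final) and read kinetically at 0 and 10 min.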
# WRN helicase inh: qHTS for Inhibitors of WRN Helicase; Bifunctional 3'-5' exonuclease/ATP-dependent helicase WRN (Homo sapiens), Q14191; WRN helicase unwinding, fluorescent forked duplex, kinetic; Potency, µM (top dose mostly 114 µM), hits mostly inhibitors; actives 0.46% (n = 360,000); note: nearly all actives have a fitted effect of over 55% in size
#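 Enzyme (20 nM final) and test compound sit together 15 min at room temperature before substrate addition. Substrate is a single-forked duplex oligonucleotide (100 nM) labelled with fluorophore and quencher, with 2 mM ATP; helicase unwinding raises red fluorescence, read kinetically.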
# POLB inh: qHTS Assay for Inhibitors of DNA Polymerase Beta. P06746. Pol beta primer extension/strand displacement, fluorescence kinetic. Potency, µM (doses to about 114 µM), usual class: inhibitors. actives 1.3% (n = 340,000). AID 485314, 2010
#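 Human Pol beta at 10 nM; strand-displacement substrate 50 nM final. Compound exposure 15 min at room temperature before start, reaction 10 min at room temperature.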
# Pol kappa inh: qHTS for Inhibitors of Polymerase Kappa; DNA polymerase kappa (Homo sapiens), Q9UBT6; purified Pol kappa, fluorescent DNA synthesis assay, 10 min; Potency, µM (highest dose often 107 µM), usual class: inhibitors; actives 0.53% (n = 400,000)
#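 Fluorescent qHTS in 1536-well format: enzyme (10 nM) and compound sat 15 min at room temperature before 50 nM substrate (final) was added. Signal taken at 0 and 10 min; no-enzyme buffer wells were negative controls.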
# A number is an active result; i = inactive; ? = inconclusive; nt = not tested or not shown; [ ] = another dose, or the depositor's remark. Shown are actives, neighbours in structure and some others; about 2.4% of the full set was active somewhere. Calls come from the whole dose curve; as a rule, active = well fitted curve in the direction sought with a large enough effect; inconclusive = small, poorly fitted or top-dose-only effect, or another doubt; inactive = no such curve, though single readings can be large; an effect the other way counts as inactive or inconclusive.
SMILES,POLI inh,FEN1 inhibitor,POLH inh,WRN helicase inh,POLB inh,Pol kappa inh
C=C1C(=O)O[C@H]2C[C@@H](C)[C@@H]3C=CC(=O)[C@@]3(C)C[C@H]12,?,i,i,i,i,i
C=CCN1CCc2cccc3c2C1Cc1ccc(O)c(O)c1-3 (centres undefined),i,nt,i,nt,i,i[19.4 µM]
CCN(c1ccc(C)cc1C)S(=O)(=O)c1nnc(NC(=O)c2ccco2)s1,?,i,79.4µM,i,i,i
CN(C(=O)Cc1ccc(Cl)c(Cl)c1)[C@H](CN1CCCC1)c1cccc(N=C=S)c1,nt,nt,nt,nt,nt,i[19.4 µM]
Cc1ccc(F)cc1NC(=O)c1ccc(Cn2nc(N3CCN(c4ccccc4)CC3)ccc2=O)o1,?,i,79µM,nt,?,i
COc1ccc(C=C2C(=O)NC(=S)NC2=O)cc1,i,i,i,50.1µM,nt,i
CC[C@H](C)/C=C(C)/C=C/C1=CC2=C(Cl)C(=O)[C@@](C)(OC(C)=O)C(=O)C2=CO1,?,?,20µM,44.7µM,nt,?
CC1OC(O[C@H]2C[C@@H](O)[C@]3(CO)[C@H]4[C@H](O)C[C@]5(C)[C@@H](C6=CC(=O)OC6)CC[C@]5(O)[C@@H]4CC[C@]3(O)C2)C(O)C(O)C1O (some centres undefined),i,i,nt,nt,nt,i
Cc1ccc(C(=O)CN2CCOCC2)cc1,i,i,nt,nt,nt,i
CCOC(=O)N(C)C(=O)CSP(=S)(OCC)OCC,nt,nt,nt,nt,nt,i
O=C1NC(=O)N(CCc2ccc(F)cc2)C(=O)/C1=C\C=C\c1ccccc1,3.2µM,i,i,i,i,i
O=C1NC(=S)N(c2ccc(F)cc2)C(=O)/C1=C/c1ccco1,nt,nt,nt,nt,0.562µM,nt
CCOP(=O)(C1=C(O)C(=O)C(C(C)(C)C)=CC1=O)c1ccccc1 (centres undefined),31.6µM,i,i,?,i,i
COC(=O)C[C@@](O)(CCC(C)(C)O)C(=O)O[C@@H]1C(OC)=C[C@]23CCCN2CCc2cc4c(cc2[C@@H]13)OCO4,nt,nt,nt,nt,nt,i
COC(=O)C(O)(c1ccc(NC(=O)c2ccccc2)cc1)C(F)(F)F (centres undefined),i,i,i,i,i,i
CC(C)C[C@H]1C(=O)N2CCC[C@H]2[C@]2(O)O[C@](NC(=O)[C@@H]3C=C4c5cccc6[nH]cc(c56)C[C@H]4N(C)C3)(C(C)C)C(=O)N12,11.2µM,?,i,i,nt,i
CCOc1ccccc1N1C(=O)NC(=O)/C(=C/c2ccc3c4c(cccc24)CC3)C1=O,i,i,?,50.1µM,i,i
O=C1NC(=S)N(c2ccc(Cl)cc2)C(=O)/C1=C/N1CCN(C(=O)c2ccco2)CC1,?,i,i,i,i,i
CCOc1ccc(-c2nc3ccc(-c4nc5ccc(N6CCN(C)CC6)cc5[nH]4)cc3[nH]2)cc1,nt,nt,nt,nt,nt,0.299µM
CN(C)C(=O)Oc1ccc(Cl)c2ccccc12,i,i,i,i,i,i
CCCCC/C=C\C/C=C\C/C=C\C/C=C\CCCC(=O)NCCCC(=O)O,nt,nt,nt,nt,nt,14.1µM
ClCCN(CCCl)/C(=C\c1ccccc1)c1ccnc2ccccc12,i,i,nt,nt,nt,i
O=[N+]([O-])c1ccc(-c2[se]c3ccccc3c2I)cc1,nt,nt,nt,nt,nt,i
O=C(O)c1ccc[nH]c1=S,?,i,i,i,i,i
CC(=O)CC(c1ccccc1)c1c(O)c2ccccc2oc1=O (centres undefined),?,i,i,i,i,i
CC1(C)[C@H](C(=O)O[C@H](C#N)c2cccc(Oc3ccccc3)c2)[C@@H]1C=C(Br)Br,nt,nt,nt,nt,nt,i
Cc1ccc(N2C(=O)NC(=O)/C(=C/c3ccc(OC(=O)c4cccs4)cc3)C2=O)cc1,i,i,i,50.1µM,i,i
CCOP(=S)(OCC)SCSc1ccc(Cl)cc1,nt,nt,nt,nt,nt,15µM

# Source: PubChem BioAssay (National Center for Advancing Translational Sciences (NCATS))
